The panel holds about 83,000 compounds, 20% with a hit somewhere; the sample as a whole holds those more often.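 Assay: single dose, 48 h. Readout: percent growth (0 = no net growth; negative = cell death). Active: <10.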 The source made the active and inactive calls.
Legend:
Experiment in all cases: NCI-60 one-dose screen, 48 h (100 = growth as untreated, 0 = no growth, -100 = all killed)
Conditions in all cases: 10 µM unless noted
SK-MEL-2 melanoma = test system: SK-MEL-2 melanoma
EKVX NSCLC = test system: EKVX NSCLC
SN12C renal = test system: SN12C renal
UO-31 renal = test system: UO-31 renal
TK-10 renal = test system: TK-10 renal
ACHN renal = test system: ACHN renal
CAKI-1 renal = test system: CAKI-1 renal
CCRF-CEM leukemia = test system: CCRF-CEM leukemia
MOLT-4 leukemia = test system: MOLT-4 leukemia

Measured: growth

COc1cc(/C(C)=C(\c2ccc(Cl)cc2)c2ccc(OCCN3CCCC3)cc2)ccc1F
inactive: SK-MEL-2 melanoma 98.8% | EKVX NSCLC 74% | SN12C renal 70.2% | UO-31 renal 39.7% | TK-10 renal 69.3% | ACHN renal 83.1% | CAKI-1 renal 65.2% | CCRF-CEM leukemia 37.6% | MOLT-4 leukemia 32.6%

Cc1cc2nc3c4cc(C=O)ccc4n(CCN(C)C)c3nc2cc1C
active: UO-31 renal -28.6% | ACHN renal -15% | CAKI-1 renal 3.46% | MOLT-4 leukemia 9.19%
inactive: SK-MEL-2 melanoma 11.7% | EKVX NSCLC 25.4% | SN12C renal 20.5% | TK-10 renal 23.2% | CCRF-CEM leukemia 21.7%

COc1ccc2[nH]c(=O)c(CN3CCN(c4nccc(-c5ccc(Cl)cc5)n4)CC3)cc2c1
inactive: SK-MEL-2 melanoma 93.1% | EKVX NSCLC 96.4% | SN12C renal 88.8% | UO-31 renal 80.7% | TK-10 renal 104% | ACHN renal 81.9% | CAKI-1 renal 86.7% | CCRF-CEM leukemia 85.1% | MOLT-4 leukemia 75.5%

COC(=O)C(OC(C)=O)C(OC(C)=O)c1ccc(OC)c(OC)c1 (configuration not stated)
inactive: SK-MEL-2 melanoma 96.5% | EKVX NSCLC 107% | SN12C renal 101% | UO-31 renal 106% | TK-10 renal 115% | ACHN renal 104% | CAKI-1 renal 101% | CCRF-CEM leukemia 94.9% | MOLT-4 leukemia 85.5%

CCCOc1ccc(/C=N/Nc2cc(C)nc3ccc(Br)cc23)cc1
inactive: SK-MEL-2 melanoma 93% | EKVX NSCLC 81.7% | SN12C renal 84.4% | UO-31 renal 72.6% | TK-10 renal 111% | ACHN renal 97.7% | CAKI-1 renal 91.3% | CCRF-CEM leukemia 28.3% | MOLT-4 leukemia 73.9%

CC(=O)Nc1cccc(-c2ccc3c(c2)NC(=O)/C3=C\c2ccc[nH]2)c1
inactive: SK-MEL-2 melanoma 54.7% | EKVX NSCLC 35% | SN12C renal 56.6% | UO-31 renal 25.9% | TK-10 renal 43.2% | ACHN renal 33.8% | CAKI-1 renal 33% | CCRF-CEM leukemia 27% | MOLT-4 leukemia 29.4%

C=C1C(=O)O[C@H]2[C@H]1CC/C(COC(=O)NCc1c[nH]c3ccc(Cl)cc13)=C\CC[C@@]1(C)O[C@@H]21
active: SK-MEL-2 melanoma -6.51% | EKVX NSCLC -22.4% | SN12C renal -60.1% | UO-31 renal -99.6% | TK-10 renal -53.9% | ACHN renal -98% | CAKI-1 renal -96.4% | CCRF-CEM leukemia -11.1% | MOLT-4 leukemia 3.46%

CN1CCC(=C(c2ccccc2)c2ccccc2)C(c2ccccc2)C1 (configuration not stated)
inactive: SK-MEL-2 melanoma 102% | EKVX NSCLC 89% | SN12C renal 99.4% | UO-31 renal 84.9% | TK-10 renal 96.2% | ACHN renal 93.1% | CAKI-1 renal 66.4% | CCRF-CEM leukemia 105% | MOLT-4 leukemia 92.1%

COc1ccc(/C=C2\Oc3cc(OCCCCCN4CCCCC4)ccc3C2=O)cc1OC
inactive: SK-MEL-2 melanoma 92.4% | EKVX NSCLC 78.7% | SN12C renal 86% | UO-31 renal 73.8% | TK-10 renal 82% | ACHN renal 100% | CAKI-1 renal 94.3% | CCRF-CEM leukemia 15.2% | MOLT-4 leukemia 70.2%

COc1cc(-c2csc(NC(=O)c3cc(F)cc(C(F)(F)F)c3)n2)cc(OC)c1OC
inactive: SK-MEL-2 melanoma 14.9% | EKVX NSCLC 50% | SN12C renal 35% | UO-31 renal 45.3% | TK-10 renal 65.1% | ACHN renal 49.1% | CAKI-1 renal 42.7% | CCRF-CEM leukemia 17% | MOLT-4 leukemia 25.8%

Cn1nc(CC#N)c2c(=N)n(N)cnc21
inactive: SK-MEL-2 melanoma 113% | EKVX NSCLC 94.4% | SN12C renal 98.6% | UO-31 renal 80.1% | TK-10 renal 104% | ACHN renal 108% | CAKI-1 renal 95.3% | CCRF-CEM leukemia 126% | MOLT-4 leukemia 94.7%

O=S(=O)(NCCCNc1nccc(-c2c(-c3cccc(F)c3)nc3sccn23)n1)c1cccc(F)c1
inactive: SK-MEL-2 melanoma 47.6% | EKVX NSCLC 52.4% | SN12C renal 56.3% | UO-31 renal 28.2% | TK-10 renal 72.3% | ACHN renal 42.5% | CAKI-1 renal 41.5% | CCRF-CEM leukemia 24.7%
active: MOLT-4 leukemia 9.94%

COc1ccc(CC(C)=C(c2ccc(OCCN3CCCCCC3)cc2)c2ccc(OCCN3CCCCCC3)cc2)cc1
active: SK-MEL-2 melanoma -82.2% | EKVX NSCLC -93.6% | SN12C renal -92.4% | UO-31 renal -98.8% | TK-10 renal -87.3% | ACHN renal -100% | CAKI-1 renal -92.5% | CCRF-CEM leukemia -57.9% | MOLT-4 leukemia -67.5%

Cn1ccnc1C(=O)/C=C/c1ccc(CC(=O)Nc2ccc(Cl)cc2)cc1
inactive: SK-MEL-2 melanoma 89.7% | EKVX NSCLC 40.6% | UO-31 renal 23.3% | TK-10 renal 27% | ACHN renal 49.8% | CAKI-1 renal 34.7%
active: SN12C renal 2.21% | CCRF-CEM leukemia 4.18% | MOLT-4 leukemia 5.64%

COc1cc2c(-c3cc4c(cc3CNCCc3ccc5c(c3)OCO5)OCO4)cccc2c(OC)c1O
inactive: SK-MEL-2 melanoma 92.9% | EKVX NSCLC 77.4% | SN12C renal 78.8% | UO-31 renal 45.5% | TK-10 renal 102% | ACHN renal 79.2% | CAKI-1 renal 54.9% | CCRF-CEM leukemia 79.5% | MOLT-4 leukemia 56.5%

C=C(C)[C@@H]1CC[C@]2(C(=O)N3CCN(C)CC3)CC[C@]3(C)[C@H](CC[C@@H]4[C@@]5(C)C/C(=C/c6ccncc6)C(=O)C(C)(C)[C@@H]5CC[C@]43C)[C@@H]12
inactive: SK-MEL-2 melanoma 64.6% | EKVX NSCLC 77.3% | SN12C renal 47.1% | UO-31 renal 48% | TK-10 renal 89.4% | ACHN renal 60.9% | CAKI-1 renal 71.1% | CCRF-CEM leukemia 24.7%
active: MOLT-4 leukemia 3.16%

O=C(CCN1CCCC1)Nc1ccc2c(NCc3ccccc3)c3ccccc3nc2c1
active: SK-MEL-2 melanoma -1.81% | EKVX NSCLC 4.75% | SN12C renal -5.99% | UO-31 renal 1.35% | TK-10 renal 1.15% | ACHN renal 9.88% | CAKI-1 renal 5.35% | CCRF-CEM leukemia -23.6% | MOLT-4 leukemia -17.5%

N#CC1=C(/N=C/c2ccccc2)Oc2c(ccc3ccccc23)C1c1ccc([N+](=O)[O-])cc1 (configuration not stated)
inactive: SK-MEL-2 melanoma 90.8% | EKVX NSCLC 70.7% | SN12C renal 93.5% | UO-31 renal 59.5% | TK-10 renal 166% | ACHN renal 87.9% | CAKI-1 renal 70.1% | CCRF-CEM leukemia 94.5% | MOLT-4 leukemia 94.4%

Cc1cc2nc3c4ccc(Br)cc4n(CCN(C)C)c3nc2cc1C
active: SK-MEL-2 melanoma 8.78% | UO-31 renal -30.3% | ACHN renal -7.69% | CAKI-1 renal 0.198% | MOLT-4 leukemia 3.31%
inactive: EKVX NSCLC 22.7% | SN12C renal 16.7% | TK-10 renal 22.2% | CCRF-CEM leukemia 12.7%

Cn1c2ccccc2c2c3c(c4c5ccccc5n(C)c4c21)C(=O)OC3
inactive: SK-MEL-2 melanoma 107% | EKVX NSCLC 88.1% | SN12C renal 92.3% | UO-31 renal 61% | TK-10 renal 135% | ACHN renal 87.3% | CAKI-1 renal 82.6% | CCRF-CEM leukemia 98.4% | MOLT-4 leukemia 89.7%

COc1cc2c(c(O)c1Br)C(=O)c1c(O)cc(C[C@H](C)O)cc1[C@H]2[C@H]1c2cc(C[C@H](C)O)cc(O)c2C(=O)c2c1cc(OC)c(Br)c2O
active: SK-MEL-2 melanoma -38.2% | EKVX NSCLC 9.77% | SN12C renal 9.01% | UO-31 renal -29% | ACHN renal -46.1% | CAKI-1 renal 4.31% | MOLT-4 leukemia -0.594%
inactive: TK-10 renal 37% | CCRF-CEM leukemia 10.1%

O=C(Nc1cccc(C2=NCCN2)c1)c1ccc(-c2ccc(C(=O)Nc3cccc(C4=NCCN4)c3)cc2)cc1
inactive: SK-MEL-2 melanoma 105% | EKVX NSCLC 95.8% | SN12C renal 61.7% | UO-31 renal 99.1% | TK-10 renal 138% | ACHN renal 98.4% | CAKI-1 renal 107% | CCRF-CEM leukemia 89.1% | MOLT-4 leukemia 80.9%

C=C1C(=O)O[C@H]2[C@H]1CC/C(CNC(=O)CCc1ccc(OC)cc1)=C\CC[C@@]1(C)O[C@@H]21
inactive: SK-MEL-2 melanoma 74.5% | EKVX NSCLC 71.4% | SN12C renal 35.9% | UO-31 renal 53% | TK-10 renal 33.5% | ACHN renal 31.6% | CAKI-1 renal 38.1% | MOLT-4 leukemia 67.8%
active: CCRF-CEM leukemia 4.85%

Cc1cnc(C(=O)Nc2nc3ccc(S(=O)(=O)Nc4ccc(C(C)(C)C)cc4)cc3[nH]2)cn1
inactive: SK-MEL-2 melanoma 51.1% | EKVX NSCLC 51% | SN12C renal 43.7% | UO-31 renal 40.4% | TK-10 renal 43.4% | ACHN renal 49.6% | CAKI-1 renal 27.3% | CCRF-CEM leukemia 10.8% | MOLT-4 leukemia 21.5%

C=C(C)[C@@H]1CC[C@]2(CN)CC[C@]3(C)[C@H](CC[C@@H]4[C@@]5(C)CCCNC(C)(C)[C@@H]5CC[C@]43C)[C@@H]12
active: SK-MEL-2 melanoma 6.75% | EKVX NSCLC 6.81% | SN12C renal -25.5% | UO-31 renal 5.31% | TK-10 renal -10.6% | ACHN renal -91.8% | CAKI-1 renal -94.5% | CCRF-CEM leukemia -27.4% | MOLT-4 leukemia -45.4%

CN(C)CC(O)c1ccc(/C=C/c2ccc(Cl)cc2)cc1 (configuration not stated)
inactive: EKVX NSCLC 29.7%
active: SK-MEL-2 melanoma -63.9% | SN12C renal -12.3% | UO-31 renal -67.2% | TK-10 renal -91.5% | ACHN renal -50.1% | CAKI-1 renal -46.1% | CCRF-CEM leukemia -43.8% | MOLT-4 leukemia -29.7%

O=S(=O)(NCCCNc1nccc(-c2c(-c3cccc(F)c3)nc3sccn23)n1)c1cccc2ccccc12
inactive: SK-MEL-2 melanoma 47.8% | EKVX NSCLC 56.1% | SN12C renal 46.9% | UO-31 renal 20% | TK-10 renal 71.7% | ACHN renal 34.7% | CAKI-1 renal 29.1% | CCRF-CEM leukemia 38.5% | MOLT-4 leukemia 29.3%

CC(=O)c1ccc(NS(=O)(=O)c2cccc(C(=O)Nc3ccc(Br)cc3)c2)cc1
inactive: SK-MEL-2 melanoma 41% [25 µM] | EKVX NSCLC 34.2% [25 µM] | SN12C renal 64.7% [25 µM] | UO-31 renal 53.8% [25 µM] | TK-10 renal 91.3% [25 µM] | ACHN renal 73.3% [25 µM] | CAKI-1 renal 52.8% [25 µM] | CCRF-CEM leukemia 61.6% [25 µM] | MOLT-4 leukemia 53.7% [25 µM]

Source: PubChem BioAssay (NCI)
